According to PubChem BioAssay (NCI):
The panel holds about 79,000 compounds, 15% with a hit somewhere; the sample as a whole holds those more often. No stated cut-off is given here; in the data, active means growth inhibition above about 70%; inactive means the rest. Where a SMILES comes first, the peptide text is derived from it. The star is where a group is joined. Boc = CC(C)(C)OC(=O)*

What was measured:
[1] = NCI Yeast Anticancer Drug Screen. Data for the rad50 strain (AID 155);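 further: 0% = growth of vehicle-only cultures of the same strain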; details: S. cerevisiae rad50 strain growth inhibition; at 50.0 µM; hits give high values
Procedure, shortened: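 DNA repair mutant yeast, compound exposure, growth read-out; inhibition is taken relative to vehicle.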

[2] = NCI Yeast Anticancer Drug Screen. Data for the mec2-1 strain (AID 157); details: S. cerevisiae mec2-1 strain, at 50.0 µM, hits give high values
Procedure, shortened: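 Using mec2-1 yeast: add compound, measure growth, express inhibition versus vehicle-treated cultures.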

[3] = NCI Yeast Anticancer Drug Screen. Data for the sgs1 mgt1 strain (AID 161);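 further: 0% = growth of cultures given vehicle only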; details: S. cerevisiae sgs1 mgt1 strain, at 50.0 µM, hits give high values
Procedure, shortened: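 This yeast growth screen uses a strain with defined DNA-repair lesions; compound-treated growth is compared with vehicle-treated growth.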

[4] = NCI Yeast Anticancer Drug Screen. Data for the cln2 rad14 strain (AID 165);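 further: 0% = growth equal to vehicle treated cultures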; details: S. cerevisiae cln2 rad14 strain, at 50.0 µM, hits give high values
Procedure, shortened: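 Yeast strain cln2 rad14, bearing defects in cell cycle control and DNA repair, serves as the test system; values reflect growth inhibition compared with vehicle.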

[5] = NCI Yeast Anticancer Drug Screen. Data for the bub3 strain (AID 167); details: S. cerevisiae bub3 mutant strain, at 50.0 µM, hits give high values
Procedure, shortened: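 In this screen, a yeast mutant lacking normal mitotic checkpoint function is challenged with compound. Relative growth versus vehicle gives the inhibition value.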

[6] = NCI Yeast Anticancer Drug Screen. Data for the mlh1 rad18 strain (AID 175); details: S. cerevisiae mlh1 rad18 strain growth inhibition; at 50.0 µM; hits give high values
Procedure, shortened: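 Steps: expose repair-defective yeast to compound; measure growth; express inhibition against vehicle-treated controls.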

Measured: growth inhibition

CC1(C)CCCC(C)(C)C1=NO
inactive: [1] -20.2% | [2] -5.6% | [3] -9.75% | [4] 12.4% | [5] 5.75% | [6] 22.9%

CC1(O)CC2C(CC1SCCO)C2(C)C (stereo unspecified)
inactive: [1] -30.4% | [2] -10.8% | [3] -42.1% | [4] -11.1% | [5] -56% | [6] -30.5%

CCCCSc1nc2c([nH]1)c(=O)n(C)c(=O)n2C
inactive: [1] -0.75% | [2] 2.8% | [3] 4.3% | [4] -34.5% | [5] 22.9% | [6] 1.5%

O=C1CCN2CCC(=O)c3c(Cl)ccc1c32
inactive: [1] 8.05% | [2] 13.3% | [3] 8.5% | [4] 13.8% | [5] 14.1% | [6] 16.9%

CCOC(=O)c1cc(=O)[nH]c(N)n1
inactive: [1] -6.4% | [2] -10.8% | [3] -1.55% | [4] -38.2% | [5] 10.4% | [6] -4.15%

O=C(CCCl)OC1CCCC1
inactive: [1] 1.5% | [2] -9.8% | [3] -3.6% | [4] -30.4% | [5] -5.65% | [6] 9%

CCC1(N=[N+]=[N-])C(=O)c2ccccc2N(c2ccccc2)C1=O (stereo unspecified)
inactive: [1] -13.3% | [2] -13% | [3] -18.9% | [4] 2.75% | [5] -0.95% | [6] -19.4%

CCCCCNC(=O)c1csc(-c2csc(CCNC(C)=O)n2)n1
inactive: [1] -18.9% | [2] 4.85% | [3] 4.7% | [4] -26.1% | [5] 16.1% | [6] 3.8%

Cc1ccc(-c2c(C#N)c(-c3ccc([N+](=O)[O-])cc3)c(C#N)c(=O)n2NS(=O)(=O)c2ccccc2)cc1
inactive: [1] 23.1% | [2] 16.8% | [3] 24.5% | [4] 27.4% | [5] 14.6% | [6] 0.8%

OCC1NCCC(O)C1OC1OC(CO)C(O)C(O)C1O (stereo unspecified)
inactive: [1] 5.25% | [2] -22.1% | [3] -0.65% | [4] -2.75% | [5] -5.7% | [6] -18.6%

O=C(Nc1ccc(Cl)cc1)Nc1ccc(Cl)nn1
inactive: [1] -29.2% | [2] 7.85% | [3] -10.1% | [4] -39.8% | [5] -6.8% | [6] -1.85%

CC1N=C(SCC(=O)c2ccc(Cl)cc2)N2C(C)N=C(SCC(=O)c3ccc(Cl)cc3)N12 (stereo unspecified)
inactive: [1] -0.65% | [2] -17.1% | [3] -20.6% | [4] 0.5% | [5] -6.85% | [6] 10.2%

COC1(OC)C(N(C)C)=C(Cl)C(=O)/C1=C/C=O
inactive: [1] 7.75% | [2] -10.7% | [3] -16.9% | [4] -6.65% | [5] 13.8% | [6] -16.4%

COc1cccc(C(N)C(=O)O)c1 (stereo unspecified)
inactive: [1] -22.9% | [2] -16.2% | [3] -5.25% | [4] -26.2% | [5] -12.4% | [6] -17.4%

COc1ccc2c(c1)N=C(NNC1=Nc3cc(OC)ccc3SC1)CS2
inactive: [1] -9.1% | [2] 3.15% | [3] 14.4% | [4] -14.9% | [5] -4.7% | [6] 3.9%

CCCOc1ccc(C(=O)O)cc1
inactive: [1] 10.8% | [2] 7.85% | [3] 6.3% | [4] -2% | [5] -14.8% | [6] 4.15%

C=C(CC(=O)OCC)C(=O)OCC
inactive: [1] 15.4% | [2] 4.6% | [3] 18.4% | [4] 1.95% | [5] 1.25% | [6] 13.8%

C=C1C(=O)O[C@@H]2/C=C(\C)CC/C=C(/COC(C)=O)C[C@@H](OC(C)=O)[C@@H]12
inactive: [1] 7.4% | [2] -28.2% | [3] 20.1% | [4] 0.35% | [5] -1.4% | [6] -30.1%

Cc1ccccc1NCc1ccccc1
inactive: [1] 25.8% | [2] -3.2% | [3] 15.3% | [4] -29.8% | [5] 0.35% | [6] 23.1%

O=C(Cc1ccccc1)OCC(=O)c1ccc(-c2ccccc2)cc1
inactive: [1] -1.05% | [2] 15.1% | [3] 0.9% | [4] 39.8% | [5] 19.1% | [6] -5.15%

Cc1ccc(NC(=S)NC2CCCCC2)cc1Cl
inactive: [1] -2.4% | [2] 43% | [3] 29.4% | [4] -24.9% | [5] 42.3% | [6] 26.6%

Cc1ccc(OC/C=C/CS(=O)(=O)c2ccc(C)cc2)cc1
inactive: [1] -11.6% | [2] 10.3% | [3] 5.65% | [4] -23.2% | [5] -12.7% | [6] -28.6%

CC(=O)Nc1ccc(S(=O)(=O)N=S(c2ccccc2)c2ccccc2)cc1
inactive: [1] 14.7% | [2] 3.05% | [3] 8.45% | [4] 10.8% | [5] -7.2% | [6] -0.25%

Cc1cccc(C2(C(=O)O)CCCC2)c1
inactive: [1] 14.7% | [2] -5.2% | [3] 15.9% | [4] 39% | [5] 24.3% | [6] 35.4%

Nc1ccnc2n[nH]nc12
inactive: [1] -3.7% | [2] -2% | [3] -19.1% | [4] -9.05% | [5] 5.05% | [6] -26.8%

O=C(/C=C\c1ccco1)NC(=O)NC(=O)N1CCCCC1
inactive: [1] -0.7% | [2] -22.3% | [3] -2.05% | [4] -16.4% | [5] -9.15% | [6] 4.7%

CCOC(=O)C(Cc1ccc([N+](=O)[O-])cc1)NC(=O)CC1c2ccccc2-c2ccccc21 (stereo unspecified)
inactive: [1] -10.1% | [2] 1.05% | [3] 3.4% | [4] -35% | [5] -9.9% | [6] -8.95%

CC1CCCCCN1CCC(=O)c1ccccc1 (stereo unspecified)
inactive: [1] 17.9% | [2] 25.1% | [3] 17.9% | [4] 19.2% | [5] 32.6% | [6] 8.65%

CSSC(SSC)C(SSC)SSC
inactive: [1] -4.7% | [2] 4.2% | [3] 43.4% | [4] 1.4% | [5] 36.8% | [6] 47.8%

CC(=O)C1(C)OC(c2ccccc2)=NC1=S (stereo unspecified)
inactive: [1] 7.4% | [2] 14.3% | [3] 7.55% | [4] 14.9% | [5] -5.1% | [6] 9.35%

NC(Cc1ccccc1)C(=O)CCl (stereo unspecified)
inactive: [1] 31.6% | [2] 29.8% | [3] 40.8% | [4] 18.4% | [5] 36.2% | [6] 46.5%

Cn1ncnc1CCc1ccccc1
inactive: [1] -10.3% | [2] -3.9% | [3] -40.5% | [4] -4.55% | [5] -14% | [6] -21.1%

CSCCC(NC(=O)C(CC(C)C)NC(=O)CNC(=O)OC(C)(C)C)C(=O)N(C)C (stereo not drawn) (Boc-Gly-Leu-Met-NMe2; configuration not given here)
inactive: [1] 6.6% | [2] -5.15% | [3] -3.9% | [4] -2.8% | [5] -0.1% | [6] -3%

Cc1nn(C(=O)c2ccc(Cl)cc2)c2c1C(c1ccco1)SC(N)=N2 (stereo unspecified)
inactive: [1] -28.6% | [2] -17.5% | [3] -8.8% | [4] -17.9% | [5] -18.1% | [6] -14.8%

CC(C)(/C=N\O)NO
inactive: [1] -14.8% | [2] -20.4% | [3] 0.4% | [4] 13.6% | [5] -9.05% | [6] -0.9%

CN1CCc2c1nc(-c1ccccc1)c1c2N(C)CC1
inactive: [1] 2.2% | [2] -11% | [3] -6.4% | [4] 9.65% | [5] -18.2% | [6] -1.5%

CCOc1ccc(NC=O)cc1
inactive: [1] 0.75% | [2] 8.45% | [3] 5.2% | [4] -3.55% | [5] 18.5% | [6] -11.3%

Cc1ccnn1CCc1ccc(Cl)cc1Cl
inactive: [1] 18.1% | [2] 15.3% | [3] 34.1% | [4] 11.4% | [5] 29.5% | [6] -4.55%

Cc1ccc(N=C2N=C(N3CC(C)OC(C)C3)c3ccccc32)cc1 (stereo unspecified)
inactive: [1] -12.9% | [2] -22.9% | [3] -15.6% | [4] -7.8% | [5] 0% | [6] -21.4%

Cc1c(Cl)c2ccc(N(C)C)cc2[nH]c1=O
inactive: [1] -2.9% | [2] 0.45% | [3] -0.1% | [4] -6.35% | [5] 11.2% | [6] 7.65%

CCO/C=C1/N=C(c2ccc3ccccc3c2)OC1=O
inactive: [1] 35.9% | [2] 9.8% | [3] 13.3% | [4] -23.7% | [5] -32.2% | [6] 14%
